Screens as filed in PubChem BioAssay.
The list is not random: actives were taken first. Their share in the collection is about 2.8%.
ATXN viability – reduces viability in counter-screen for ATXN expression inhibitors; Potency, µM (highest dose often 56.7 µM), most hits filed as cytotoxic; S2 cells (HEK-293 line with an ATXN2-luciferase reporter) viability, CellTiter-Fluor protease fluorescence, 24 h; 400,000 compounds, 0.49% hits; AID 651635; note: potency is the fitted concentration of half-maximal effect; nearly all actives have a fitted effect of over 40% in size
Six1-Eya2 inh – blocks human Six1 binding to Eya2. Q15475+O00167. AlphaScreen GST-Six1/His-Eya2 binding, biochemical; stronger effect = lower value. activity change, % (test concentration not listed). 360,000 compounds, 0.56% hits. AID 651725; in the data active = activity change below about -65%; inconclusive = mostly about -30% to -63%; note: % is set by controls: 0 for no effect and ±100 for the full control effect
Target sequence (O00167 whole entry, looked up): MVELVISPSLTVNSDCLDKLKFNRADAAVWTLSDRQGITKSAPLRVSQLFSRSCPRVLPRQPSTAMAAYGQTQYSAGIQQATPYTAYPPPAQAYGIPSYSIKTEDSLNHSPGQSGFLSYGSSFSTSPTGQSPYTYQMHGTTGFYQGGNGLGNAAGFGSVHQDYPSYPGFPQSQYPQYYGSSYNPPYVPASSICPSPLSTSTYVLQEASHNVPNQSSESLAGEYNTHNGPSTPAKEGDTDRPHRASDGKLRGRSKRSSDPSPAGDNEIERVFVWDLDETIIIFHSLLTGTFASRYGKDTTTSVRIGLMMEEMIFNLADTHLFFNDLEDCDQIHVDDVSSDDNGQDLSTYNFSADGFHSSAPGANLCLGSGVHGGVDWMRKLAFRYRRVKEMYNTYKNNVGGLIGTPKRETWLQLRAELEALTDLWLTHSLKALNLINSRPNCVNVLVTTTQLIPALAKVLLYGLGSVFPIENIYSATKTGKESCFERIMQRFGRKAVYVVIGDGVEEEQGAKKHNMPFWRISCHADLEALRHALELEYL
Target sequence (Q15475 whole entry, looked up): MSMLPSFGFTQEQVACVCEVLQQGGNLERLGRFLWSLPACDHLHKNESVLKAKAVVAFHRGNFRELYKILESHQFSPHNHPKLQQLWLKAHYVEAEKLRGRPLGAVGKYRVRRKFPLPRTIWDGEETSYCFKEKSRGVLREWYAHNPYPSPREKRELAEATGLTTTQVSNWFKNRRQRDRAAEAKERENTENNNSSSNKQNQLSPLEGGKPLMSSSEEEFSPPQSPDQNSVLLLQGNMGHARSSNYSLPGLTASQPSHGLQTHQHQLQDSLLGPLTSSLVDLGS
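AlphaScreen with GST-Six1 and His-Eya2 (5X mix: 250 nM and 500 nM), glutathione donor and nickel acceptor beads; buffer 50 mM Tris pH 8.0, 300 mM NaCl, 1 mM TCEP; 1 h at 37 C in the dark.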
ATXN2 expr inh – inhibitors of ATXN2 expression; HEK-293 ATXN2-luciferase reporter, luminescence, 24 h; AID 1745845; 360,000 compounds, 0.72% hits; Potency, µM (highest dose often 57 µM), without a hit: at the top dose activity change, negative = inhibition, hits mostly inhibitors; note: potency is the fitted concentration of half-maximal effect; % is set by controls: 0 for no effect and ±100 for the full control effect; nearly all actives have a fitted effect of over 55% in size
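qHTS (up to 57 uM final) was run with 24 h compound exposure of reporter cells at 37 °C. Each well was multiplexed: SteadyGlo luminescence measured ATXN2-luciferase expression after a fluorogenic Gly-Phe-AFC viability readout (25 uM final).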
HepG2 viability – counter-screen for TGF-b inhibitors: cytotoxicity in HepG2 cells; HepG2 CAGA-GFP viability, ATP luminescence, 18 h; Potency, µM (titrated, usually from 46.1 µM), for the others: top-dose activity change, negative = cytotoxicity, most hits filed as cytotoxic; 410,000 compounds, 0.76% hits; AID 588856; note: potency is the fitted concentration of half-maximal effect
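CellTiter-Glo luminescence gave cytotoxicity after 18 hours at 37 degrees C. The cells were HepG2 CAGA-GFP in 1% FBS DMEM, stimulated with 500 pg/mL TGF-beta after compound addition. %Activity was normalised to no-cell wells (complete cell-killing) and DMSO (no toxicity), and curves were fitted and classified.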
TGFb inhibitor – blocks TGF-b signaling | HepG2 CAGA-GFP TGF-b/SMAD3 reporter, GFP fluorescence, 18 h; TGF-beta stimulated, 500 pg/mL final | 410,000 compounds, 1.2% hits | Potency, µM (top dose mostly 46.1 µM), for the others: at the highest dose activity, negative = inhibition, most hits filed as inhibitors | AID 588855; note: potency is the fitted concentration of half-maximal effect; % is set by controls: 0 for no effect and ±100 for the full control effect; nearly all actives have a fitted effect of over 65% in size
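Smad-responsive CAGA-GFP expression was quantified in HEPG2 cells exposed to compounds and 500 pg/mL final TGF-beta for 18 h at 37 degrees C; unstimulated wells defined full inhibition.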
CtBP-E1A blk – inhibitors of CtBP/E1A interaction. AlphaScreen GST-E1A/His-CtBP binding, 1536-well; stronger effect = lower value. activity change, % (test concentration not listed). 340,000 compounds, 0.49% hits; in the data active = activity change below about -65%; inconclusive = mostly about -30% to -63%; note: % is set by controls: 0 for no effect and ±100 for the full control effect
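In 5 uL wells, 23 nL compound meets equimolar GST-E1A and His-CtBP (5X stock 125 nM each) for 2 h, 37 °C. Beads (5X, 50 ug/mL) then 1 h, 37 °C, dark.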
* marks the source's active call; other numbers are inactive results; i = inactive; ? = inconclusive; . = no result given; ! = a repeat was not active. Unless noted, calls come from the whole dose curve; as a rule, active = well fitted curve in the direction sought with a large enough effect; inconclusive = small, poorly fitted or top-dose-only effect, or another doubt; inactive = no such curve, though single readings can be large; an effect the other way counts as inactive or inconclusive.

SMILES	ATXN viability	Six1-Eya2 inh	ATXN2 expr inh	HepG2 viability	TGFb inhibitor	CtBP-E1A blk
O=C(CCN1C(=O)c2ccccc2C1=O)Oc1ccc2ccccc2c1	i	5	0%	5%	27%	-5
CN(C)CCCn1c(=O)n(CCc2ccccc2)c(=O)c2c3c(sc21)CCCCC3	i	-1	.	-8%	13%	.
Fc1ccc(C2CCNCC2COc2ccc3c(c2)OCO3)cc1 (stereo not drawn)	?	-24	?	11µM*	?	?
CNC[C@@H](Cc1ccccc1)NC[C@@H](CC1CCCCC1)NCCCc1ccccc1	20µM*	12	?	13µM*	?	-22
O=C(Nc1ccc(Cl)cc1)N1CCN(c2ccc3nnc(-c4ccc(F)cc4)n3n2)CC1	?	-14	?	-27%	14µM*	4
CCCOc1ccc(C2C(=O)N(C3CCCCCC3)CC(=O)N2CCCOCC)cc1OC (stereo not drawn)	.	.	.	-17%	-2%	.
CN1CCC(=O)N(CCOc2ccccc2)CC1	i	-83*	4%	-9%	-4%	-86*
Cc1ccc(CS(=O)(=O)c2ncc(Cl)c(C(=O)Nc3nnc(C(C)C)s3)n2)cc1	?	-29	?	11µM*!	13µM*	-1
N#C/C(=C(/O)c1ccc(-c2cccc([N+](=O)[O-])c2)o1)c1nc2ccccc2s1	i	-2	23%	-72%	13µM*	-22
CCn1cc(C(=O)NCc2ccccc2)c(=O)c2cc(F)c(N3CCN(C(=O)c4ccco4)CC3)cc21	i	-17	?	-49%	20µM*	-9
Cc1ccc(Nc2nc(N)nc(CSc3nc4ccccc4s3)n2)cc1	.	-14	?	-63%	13µM*	11
CN(C)CCCN(C(=O)c1ccc(C(=O)c2ccccc2)cc1)c1nc2cc3c(cc2s1)OCO3	?	?	?	11µM*	?	1
Cc1ccn2c(CC(C)(C)C)c(-c3ccc(F)cc3)nc2c1	25µM*	-7	?	-69%	?	2
COc1ccc(CN(C)CC(O)COC(c2ccc(OC)cc2)c2ccc(OC)cc2)cc1 (stereo not drawn)	i	-15	-4%	22µM*	?	-9
Oc1ccc(C[C@H]2CN([C@@H](Cc3cccc(O)c3)CN3CCC[C@@H]3CN3C(=S)NC[C@@H]3Cc3ccccc3)C(=S)N2CC2CCCCC2)cc1	13µM*	-6	16µM*	-46%	5µM*	-13
O=C(CSc1nc2ccccc2nc1Cc1ccc(Cl)cc1)NCCc1ccccc1	.	.	.	-2%	-1%	.
COc1cccc(/C=C2/Sc3ccc(C(=O)NCCN4CCCCCC4)cc3NC2=O)c1	?	-12	.	16µM*	10µM*	.
OC1(c2ccc3c(c2)CN(Cc2ccco2)CCO3)CCN(c2ccccc2F)CC1	i	.	.	.	.	.
CCN(CC)c1ccc(CNc2ccc3c(c2)ncn3CC)cc1	?	-4	-20%	-9%	1%	-10
Cc1ccnc2nc(C(=O)Nc3nc(-c4ccccn4)cs3)nn12	i	-92*	3%	-2%	2%	-85*
C[C@@H]1CN(Cc2ccc3c(c2)CN(C(=O)CN2CCOc4ccccc4C2)CCO3)C[C@H](C)O1	i	.	.	.	.	.
COc1ccccc1CNc1nc(NCc2cccc(OC)c2OC)c2sccc2n1	?	-12	32µM*	-72%	?	-28
N#CCCN(C(=O)CSc1ncccn1)c1ccc2c(c1)OCCO2	?	2	.	8%	-6%	.
COc1ccc(/C=C/C(=O)NCC2Cc3cccc(-c4nc(C)cnc4C)c3O2)cc1OC (stereo not drawn)	i	.	.	.	.	.
Cc1ccc2c(c1)c(=O)c1ccccc1n2CCCC(=O)Nc1ccc(C)c(F)c1	.	.	0%	-17%	6.3µM*	.
CCn1nc(C)cc1-c1nnc(Sc2ncc([N+](=O)[O-])s2)n1C	3.5µM*	?	.	4µM*	2.8µM*	.
CC(C)CC(NC(=O)OCc1ccccc1)C(=O)NC(Cc1ccccc1)C(=O)CCl (stereo not drawn)	.	-8	?	-102%	10µM*	-1
Cc1ccc(-n2ncc3c(N4CCN(C)CC4)ncnc32)cc1Cl	i	.	51%	1%	11%	.
